12-LOX inh – Primary qHTS assay for inhibitors of human arachidonate 12S-lipoxygenase (ALOX12): Round 2; Polyunsaturated fatty acid lipoxygenase ALOX12 (Homo sapiens), P18054; purified 12hLO, xylenol orange hydroperoxide absorbance; Potency, µM (series often up to 108 µM), without a hit: top-dose activity change, negative = inhibition, usual class: inhibitors; 580,000 compounds, 1.1% hits; AID 1671190, 2021
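Purified human 12hLO (150 nM final) in 25 mM Hepes, 0.01% Triton X-100, pH 7.0 was preincubated 15 min at room temperature with compound. Then 40 uM arachidonic acid was added, 30 min. Hydroperoxide was read by Fe-XO absorbance ratio 573/405 nm.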
PLK1 PBD block – qHTS for Inhibitors of PLK1-PDB (polo-like kinase 1 - polo-box domain): Primary Screen | Serine/threonine-protein kinase PLK1 (Homo sapiens), P53350 | Plk1 PBD binding of FITC phosphopeptide, fluorescence polarization | Potency, µM, without a hit: max response, negative = inhibition, usual class: inhibitors | 360,000 compounds, 2.8% hits; also: series mostly up to about 57 µM; nearly all actives have a fitted effect of over 65% in size
KAT2A inh – qHTS Assay for Inhibitors of GCN5L2. GCN5L2 HAT assay, ThioGlo1 CoA-SH fluorescence. Potency, µM (series often up to 58.9 µM), inactives show top-dose activity change, negative = inhibition, hits mostly inhibitors. Histone acetyltransferase KAT2A (Homo sapiens), Q92830. 390,000 compounds, 0.21% hits
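GCN5L2 (20nM final) in 50mM HEPES, 0.1mM EDTA pH 7.5, 0.01% Tween-20 was preincubated 15 min at room temperature with compound, then given ThioGlo1 (50uM), H3(1-25) peptide (75uM) and acetyl-CoA (70uM); CoA-thiol fluorescence (Ex340/Em540) was read at 0 and 20 min.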
VDR inhibitor – Inhibitors of the vitamin D receptor (VDR): qHTS | VDR-SRC2-3 peptide fluorescence polarization, 2 h | 400,000 compounds, 0.93% hits | AID 504847, 2011 | Vitamin D3 receptor (Homo sapiens), P11473 | Potency, µM, for the others: max response, negative = inhibition, actives largely listed as inhibitors
Target sequence (P11473 whole entry, looked up): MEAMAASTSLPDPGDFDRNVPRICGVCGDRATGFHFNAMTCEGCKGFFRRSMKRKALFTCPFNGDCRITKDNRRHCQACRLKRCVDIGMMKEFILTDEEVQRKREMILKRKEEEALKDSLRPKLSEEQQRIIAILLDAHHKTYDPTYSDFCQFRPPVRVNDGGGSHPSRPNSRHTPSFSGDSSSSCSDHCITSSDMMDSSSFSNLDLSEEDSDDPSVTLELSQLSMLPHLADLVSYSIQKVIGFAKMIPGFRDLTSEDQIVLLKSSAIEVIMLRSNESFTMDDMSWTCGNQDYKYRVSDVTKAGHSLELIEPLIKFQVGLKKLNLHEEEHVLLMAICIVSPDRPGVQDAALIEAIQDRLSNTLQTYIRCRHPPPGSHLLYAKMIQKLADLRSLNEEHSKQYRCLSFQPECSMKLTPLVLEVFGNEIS
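Measured by FP: displacement of SRC2-3 coactivator peptide from VDR by library compounds, following a two-hour ambient incubation.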
* hit, by the source's call; ? = inconclusive; / = not tested or not shown; [ ] = dose if it differs, or a comment. Compounds with a hit are over-represented: about 3% of the library has one in this group of screens. Calls follow the shape of the dose curve; as a rule, active = well fitted curve in the direction sought with a large enough effect; inconclusive = small, poorly fitted or top-dose-only effect, or another doubt; inactive = no such curve, though single readings can be large; an effect the other way counts as inactive or inconclusive. % is scaled to controls: 0 for no effect and ±100 for the full control effect; potency is read from the fitted curve at half-maximal effect.

SMILES	12-LOX inh	PLK1 PBD block	KAT2A inh	VDR inhibitor
CC(C)c1nc2c(c(-c3ccc(O)cc3)n1)CN([S+](=O)([O-])c1ccccc1)CC2	-4%	/	/	/
CCOc1cc(/C=C/C(=O)c2ccc(C)cc2)ccc1OCC(=O)N(C)C	-22%	-13%	-9%	?
Cc1cccc(OCCOc2ccccc2C=C(C#N)C#N)c1	-17%	-6%	-4%	50µM*
Cc1cccc(NC(=S)NNc2cccc(Cl)c2)c1	?	27µM*	0%	28µM*
CC1CC(=O)C(C(C2=C(O)CC(C)CC2=O)c2ccccc2)=C(O)C1 (stereo not drawn)	15%	12µM*	/	?
N#Cc1c(/N=C/c2ccc(-c3ccccc3C(=O)O)o2)sc2c1CCCC2	?	38µM*	1%	-14%
CCN(CC)c1ccc(S(=O)(=O)N2CCOCC2)cc1NC(=O)CNCc1ccccc1	17%	-10%	?	-5%
Nc1nnc(CC(=O)N/N=C/c2cc([N+](=O)[O-])cc(Br)c2O)s1	16µM*	?	0%	?
CCOC(=O)C1C(=O)C=C(/C=C/c2ccco2)CC1c1ccccc1 (stereo not drawn)	6.3µM*	/	/	/
Cc1ccccc1/C=N/n1c(-c2ccccn2)n[nH]c1=S	-9%	-17%	1%	0%
C#CCOCCOCCOCCNc1nc(N2CCN(C(=O)[C@H](CCCCN)n3cc(CCCC)nn3)CC2)nc(N2CCN(C(=O)[C@H](CCCCN)n3cc(CCCC)nn3)CC2)n1	?	-6%	-2%	-8%
O=C(OC1C=CC2COC1O2)c1ccccc1 (stereo not drawn)	1%	/	/	/
CCCCC/C=C\C[C@@H](O)/C=C/C=C\C/C=C\CCCC(=O)O	/	/	4%	-14%
O=C(Cn1nc(C(=O)O)c2ccccc2c1=O)NCc1ccco1	-22%	21µM*	-5%	-21%
Cc1cc(NC(=O)CSc2nnc(C3COc4ccccc4O3)o2)no1 (stereo not drawn)	14%	-26%	-1%	2%
Cc1nn2c(c1-c1ccccc1-c1ccccc1)N(Cc1ccccc1)CCC2	6%[176 µM]	/	/	/
CCC(C)C(NC(=O)c1ccccc1NC(=O)c1ccccc1)C(=O)O (stereo not drawn)	11%	27µM*	24%	?
COc1ccc(C(=O)Nc2ccccc2C(=O)N2CCOCC2)cc1Br	-3%	27µM*	-21%	-8%
Cc1cc(Cl)ccc1N(CC(=O)NCCN1CCOCC1)S(=O)(=O)c1ccccc1	10%	/	/	/
O=C(CCc1c[nH]c2ccccc12)N1CCC(N2CC3CC(C2)[C@H]2CCCC(=O)N2C3)CC1 (stereo partly drawn)	-1%	/	/	/
O=C(Nc1ccc(S(=O)(=O)N2CCOCC2)cc1)c1ccc(Cl)c([N+](=O)[O-])c1	21%	27µM*	/	-17%
COc1ccc(NC(=O)c2cccnc2NCCc2ccccc2)cc1	45µM*	2%	-9%	-27%
Cc1ccc(CN2CCC(CNC(=O)Nc3cccc(C)c3C)C2)cc1 (stereo not drawn)	-21%	/	-2%	7%
O=C1NC2(CCCCC2)N(C(=O)c2ccccc2Br)C2=C1CCCC2	-3%	/	/	/
CCOC(=O)c1ccccc1	4%[176 µM]	/	/	/
SMILES	12-LOX inh	PLK1 PBD block	KAT2A inh	VDR inhibitor
O=C(Nc1ccccc1)c1sc2cc(C(F)(F)F)cnc2c1-c1cccs1	?	3µM*	-2%	?
COc1ccc(CNC(=O)CCNS(=O)(=O)c2cc(Br)cnc2N)cc1	/	3.4µM*	0%	?
Cc1cnc(NC(=O)C(C)Oc2cc(Cl)ccc2Cl)s1 (stereo not drawn)	42%	/	/	/
CC1(C)CC(CC(=O)NNc2nc(-c3ccccc3)cs2)C(=O)O1 (stereo not drawn)	21%	27µM*	2%	?
CC(=O)c1cccc(NC(=O)C(C)Oc2ccc3c(C)cc(=O)oc3c2)c1 (stereo not drawn)	12%	/	/	/
Fc1ccc(CNC2CCN(Cc3ccccc3)CC2)cc1	-1%	-13%	-12%	15%
O=c1c2cccc(Cl)c2nc2n1Cc1ccccc1-2	?	2.7µM*	?	79µM*
O=S(=O)(c1c(F)cccc1F)N1CCN(Cc2c(O)ccc3ccccc23)CC1	13µM*	?	-1%	7%
COc1ccc(Nc2cc(C)c3c(O)cccc3n2)cc1	?	27µM*	-2%	?
CC(C)NC(=O)Nc1cccc2c1O[C@H](CN(C)S(=O)(=O)c1ccc(F)cc1)[C@@H](C)CN([C@H](C)CO)C2=O	-8%	19µM*	-4%	?
CCN1CCN(c2ncc3c(n2)CCN(Cc2cc(Br)cs2)C3)CC1	11µM*	/	3%	-4%
COc1cccc(NC(=O)c2ccc(-c3nnc4ccc(NC(=O)C5CCC5)cn34)cc2)c1	8%	/	/	/
O=C(COC(=O)CSc1ccc2ccccc2c1)Nc1ccccc1C(F)(F)F	-29%	/	/	/
O=C(Nc1ccccc1F)N1CC2CCC(C1)N2Cc1cccc(-c2ccsc2)c1	13%[6.33 µM]	/	/	/
O=C(N/N=C/c1cc([N+](=O)[O-])cc([N+](=O)[O-])c1O)/C(=C\c1cccs1)NC(=O)c1ccccc1	16µM*	-25%	-3%	-7%

Bioassay records (PubChem)
